For assay [1], the target named is Aldehyde dehydrogenase, mitochondrial (Homo sapiens) (UniProt P05091). The assay is described as follows: qHTS for Inhibitors of the Aldehyde Dehydrogenase Family (ALDH2) Confirmatory screens (AID 2061303; active = well fitted inhibition curve with a large enough effect; title and protocol of this record describe different tests; also: nearly all actives have a fitted effect of over 45% in size; also: potency is read from the fitted curve at half-maximal effect). In general terms: In qHTS, concentration-response curves come from the screen itself.
Assay [2] in a line: qHTS for Inhibitors of the Aldehyde Dehydrogenase Family (ALDH1A2, ALDH1A3, ALDH2, ALDH3A1) (AID 2061307). Also: nearly all actives have a fitted effect of over 50% in size. As to Potency: test system not described further here; potency is read from the fitted curve at half-maximal effect.
Assay [3] deals with Retinaldehyde dehydrogenase 3 (Homo sapiens) (UniProt P47895). Briefly: qHTS for Inhibitors of the Aldehyde Dehydrogenase Family (ALDH1A3) Confirmatory screens (AID 2061311). Also: nearly all actives have a fitted effect of over 60% in size. Also: potency is read from the fitted curve at half-maximal effect.
The target in assay [4] is Retinal dehydrogenase 2 (Homo sapiens) (UniProt O94788). The assay is described as follows: qHTS for Inhibitors of the Aldehyde Dehydrogenase Family (ALDH1A2) Confirmation screens (AID 2061314). Also: nearly all actives have a fitted effect of over 65% in size. Also: potency is read from the fitted curve at half-maximal effect.
Assay [5] has as its target Retinaldehyde dehydrogenase 3 (Homo sapiens) (UniProt P47895). The assay is described as follows: qHTS for Inhibitors of the Aldehyde Dehydrogenase Family (ALDH1A3) Primary screen (AID 2061315).
Assay [6] has as its target Aldehyde dehydrogenase 1A1 (Homo sapiens) (UniProt P00352). The assay is described as follows: qHTS for Inhibitors of the Aldehyde Dehydrogenase Family (ALDH1A1) Confirmatory screens (AID 2061316). Also: nearly all actives have a fitted effect of over 65% in size. Also: potency is read from the fitted curve at half-maximal effect.
Assay [7] is described as follows: BET inhibitor-based combinations targeting novel dependencies in MECOM-rearranged (r) AML: OCI-AML3 cell line (AID 2202232). Also: potency is read from the fitted curve at half-maximal effect; nearly all actives have a fitted effect of over 35% in size. The settings on record: Potency: OCI-AML3 viability. In a few lines: (§1)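 Readout: CellTiter-Glo luminescence. Exposure: 48 h, 11 concentrations, 500 cells/well. Metric: AUC and within-line Z-AUC after DMSO/empty-well normalization.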
Assay [8] in a line: BET inhibitor-based combinations targeting novel dependencies in MECOM-rearranged (r) AML: UCSD-AML1 cell line (AID 2202235). Also: series mostly up to about 46 µM; nearly all actives have a fitted effect of over 40% in size. In a few lines: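 Seeding density was 500 cells/well, and drug exposure lasted 48 hr under standard culture conditions. Read-out used CellTiter-Glo reagent with a 15 min room-temperature incubation before luminescence measurement; AUC and Z-AUC summarize the normalized responses.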

Assay [9] can be described thus: BET inhibitor-based combinations targeting novel dependencies in MECOM-rearranged (r) AML: AML-194 cell line (AID 2202237; also: nearly all actives have a fitted effect of over 40% in size). In a few lines:
as §1

Molecules are shown by their SMILES. Several values for one entry are separate records, joined by “and”; a condition that tells them apart may be missing. Equal values may be shown once. Records with an inconclusive call do not appear. Activity calls are given as the source filed them. Unless noted, calls follow the shape of the dose curve; as a rule, active = well fitted curve in the direction sought with a large enough effect; inconclusive = small, poorly fitted or top-dose-only effect, or another doubt; inactive = no such curve, though single readings can be large; an effect the other way counts as inactive or inconclusive. Residues, ends and D or L forms follow the SMILES beside them. *: point of attachment. Cbz = O=C(OCc1ccccc1)*; CH2Cl = ClC*

On to `O=C(Nc1cc(Cc2ccccc2)ccn1)c1ccc(-c2cccc([N+](=O)[O-])c2)o1`, for which the Potency in [1] is 11.2 µM (active); in assay [2], 7.08 µM (active); in assay [3], 7.94 µM (active); in [4], 5.01 µM (active). In addition, the Potency result in assay [5] is “inactive”.

In the case of `CC(=O)Nc1sc2c(c1-c1cccc(F)c1)CCNC2`, the Potency result in [1], in [2], in assay [3], in assay [5] and in assay [6] was “inactive” in each case. Besides, in assay [4], the Potency was 20.1 µM (active).

In the case of `Cn1ncc2c(C(=O)NCC(F)F)cc(-c3cccc(C(F)(F)F)c3)nc21`, the Potency entry in assay [1], in [2], in [4] and in assay [6] was “inactive” in each case. Further, the Potency in assay [3] is 0.794 µM (active).

For `N#Cc1c(-c2ccc3c(c2)OCO3)no[n+]1[O-]`, the Potency result in assay [1], in assay [3], in assay [5] and in assay [6] was “inactive” each time. The Potency in [2] is 1.13 µM (active); in [4] it was 10.1 µM (active).

Consider `COc1ccc(-n2ccnc(NCc3ccc(Cl)cc3)c2=O)cc1`, for which the Potency in assay [1] was 14.1 µM (active). The Potency result in assay [2], in assay [3] and in assay [4] was “inactive” in each case.

As for `Cc1ccc2nc3sc(C(=O)NCCN4CCOCC4)cc3cc2c1`, the Potency result in assay [1], in assay [2], in [3], in assay [4], in [5] and in assay [6] was “inactive” in each case.

In the case of `N#Cc1c(-c2ccc(C(=O)c3ccc(O)cc3)cc2)no[n+]1[O-]`, the Potency is 10 µM (active) in [1]; 11.3 µM (active) in assay [2]; 15.8 µM (active) in assay [3]; 0.712 µM (active) in assay [4]; 12.7 µM (active) in [6]. In assay [5], the Potency entry is “inactive”.

Regarding `CC(C)C[C@H](NC(=O)CNC(=O)OCc1ccccc1)C(=O)N[C@@H](Cc1ccccc1)C(=O)CCl` (Cbz-Gly-Leu-Phe-CH2Cl), the Potency result in assay [1], in assay [2], in [3], in assay [5] and in assay [6] was “inactive” throughout. Besides, the Potency in [4] is 8.96 µM (active).

As for `CC(C)(C)OC(=O)N1CCN(c2ccc(NCc3ccc(-c4ccccc4F)o3)cc2)CC1`, the Potency in assay [1] is 1.27 µM (active); in assay [2], 12.7 µM (active). In addition, the Potency entry in assay [3], in [4] and in assay [5] was “inactive” in each case.

As for `O=C1Cc2cc(C(=O)c3ccco3)ccc2N1`, the Potency in [1] is 1.01 µM (active); in assay [2], 0.565 µM (active); in assay [3], 0.896 µM (active); in assay [4] it was 2.52 µM (active). Further, the Potency result in [5] is “inactive”.

For the compound `COc1ccc(C2Nc3ccccc3C(=O)N2CC(C)(C)C)cc1COc1ccc(NC(C)=O)cc1` (configuration not stated), the Potency in assay [1] was 11.2 µM (active); in [2], 1.59 µM (active); in assay [3] it was 15.8 µM (active); in assay [4] it was 31.6 µM (active); in assay [6], 25.2 µM (active). The Potency result in assay [5] is “inactive”.

For `COc1ccc(C2Nc3ccccc3C(=O)N2Cc2ccco2)cc1COc1cccc(NC(C)=O)c1` (configuration not stated), the Potency is 11.3 µM (active) in [1]; 12.7 µM (active) in assay [2]; 11.3 µM (active) in assay [3]; 11.3 µM (active) in assay [4]; 4 µM (active) in assay [6]. Further, the Potency entry in assay [5] was “inactive”.

In the case of `CN(CC(=O)Nc1ccc(N2CCOCC2)cc1)Cc1c(O)ccc2ccccc12`, the Potency in assay [1] was 11.3 µM (active); in assay [2] it was 2.83 µM (active); in [3] it was 15.9 µM (active); in assay [4] it was 10.1 µM (active); in [6], 2.52 µM (active).

With `O=C(C1CCN(Cc2ccccc2-c2ccccc2F)CC1)N1CCC(Cc2ccccc2)CC1`, the Potency in assay [1] was 3.16 µM (active). For the same compound, the Potency entry in [2], in [3] and in [4] was “inactive” throughout.

As for `Cc1ccc(C(=O)N2CCC(CCC(=O)N3CCCCC3)CC2)cc1`, the Potency entry in assay [1], in assay [2], in assay [3] and in assay [4] was “inactive” each time.

`O=S(=O)(Nc1cc(O)cc2cccnc12)c1ccc(Br)s1`: the Potency result in assay [1], in [2] and in assay [3] was “inactive” throughout. Besides, the Potency in [4] was 0.634 µM (active).

`COc1ccc(-c2ccc(CNc3ccc(N4CCN(C(=O)OC(C)(C)C)CC4)cc3)o2)cc1`: the Potency was 1.13 µM (active) in [1], 11.3 µM (active) in [4] and 11.3 µM (active) in [6]. Besides, the Potency entry in assay [2], in assay [3] and in assay [5] was “inactive” in each case.

As for `Cc1nc(SCC(=O)c2ccc(F)cc2)n[nH]1`, the Potency entry in assay [1], in assay [2], in [3], in assay [4], in assay [5] and in assay [6] was “inactive” throughout.

In the case of `CCn1cc2nc(SCc3ccc(C)cc3)n(CCc3ccccc3)c(=O)c2n1`, the Potency is 14.1 µM (active) in [1], 10 µM (active) in [2], 0.447 µM (active) in [3] and 7.94 µM (active) in [4].

As to `Cc1c(NC(=O)c2cc3c(s2)CCCC3)cccc1-c1cn(C)c(=O)c(Nc2ccc(C3C(=O)N(C)CCN3C)cc2)n1` (configuration not stated), the Potency entry in assay [1], in assay [4], in assay [5], in assay [8] and in [9] was “inactive” throughout. Also, the Potency is 10 µM (active) in assay [2]; 2 µM (active) and 7.94 µM (active) in assay [3]; 16.6 µM (active) in [7].

Consider `O=C(NCc1ccc(F)c(F)c1)c1ccc2nnc(-c3cccc(C(F)(F)F)c3)n2c1`, for which the Potency result in [1], in assay [3], in [4] and in assay [6] was “inactive” each time. In assay [2], the Potency is 8.91 µM (active).

Regarding `COc1ccccc1-c1cc(-c2ccccc2OC)c2onc(C)c2n1`, the Potency result in assay [1], in assay [2] and in assay [4] was “inactive” in each case. In addition, in assay [3], the Potency is 25.1 µM (active).

As to `O=C(CN1C(=O)N/C(=C\c2cccn2-c2cccc(C(=O)O)c2)C1=O)Nc1ccc(F)cc1`, the Potency result in [1], in [2], in assay [3], in assay [4] and in [5] was “inactive” each time.

As to `O=Cc1c(-c2ccccc2)no[n+]1[O-]`, the Potency in assay [1] was 14.2 µM (active); in assay [2] it was 0.565 µM (active); in assay [3] it was 4 µM (active); in [4], 11.3 µM (active); in assay [6], 0.504 µM (active). In [5], the Potency entry is “inactive”.

Regarding `COc1ccc(S(=O)(=O)N2CCN(C(=O)c3ccc([N+](=O)[O-])o3)CC2)cc1`, the Potency entry in assay [1], in assay [2], in assay [3] and in assay [4] was “inactive” in each case. Also, in assay [6], the Potency was 10 µM (active).

For the origin of these results see PubChem BioAssay (NCATS).
